# PubChem BioAssay AID1159580 (chemical genetic matrix, 2015)
# The whole screen tested about 5,500 compounds, of which about 2,000 (36%) were called active. Roughly 18% stayed inconclusive and do not appear here. The list shows a part of the results. A number with no mark means an inactive call. No stated cut-off is given here; in the data, active means normalized growth mostly below about 0.91 (no sharp cut-off); inconclusive means no clear call, values can overlap the other calls; inactive means mostly above about 0.92.
# Experiment: chemical genetic growth profiling, strain panel (AID 1159580);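 further: tested at 20 µM; growth read once vehicle control cultures reached saturation at 30 °C; 1 = growth at the plate median or of vehicle wells; lower values mean less growth of the strain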
# Details: S. cerevisiae deletion strains, growth OD
smiles,measurement,setting,value
CCOC(=O)c1sc(S(C)=NC(=O)Nc2ccc(Cl)cc2)c2c1CCC=C2 (stereo unspecified),normalized growth,"locus YAR019C, strain CDC15, active compounds read low",0.985
same,normalized growth,"locus YBL105C, strain PKC1, active compounds read low",0.974
same,normalized growth,"locus YBR135W, strain CKS1, active compounds read low",0.974
same,normalized growth,"locus YBR136W, strain MEC1, active compounds read low",0.974
same,normalized growth,"locus YBR160W, strain CDC28, active compounds read low",0.978
same,normalized growth,"locus YDL017W, strain CDC7, active compounds read low",0.979
same,normalized growth,"locus YDL028C, strain MPS1, active compounds read low",0.971
same,normalized growth,"locus YDL101C, strain DUN1, active compounds read low",0.97
same,normalized growth,"locus YDL108W, strain KIN28, active compounds read low",0.972
same,normalized growth,"locus YDL132W, strain cdc53, active compounds read low",0.965
same,normalized growth,"locus YDL214C, strain PRR2, active compounds read low",0.922
same,normalized growth,"locus YDR052C, strain DBF4, active compounds read low",0.981
same,normalized growth,"locus YDR054C, strain cdc34, active compounds read low",0.974
same,normalized growth,"locus YDR226W, strain ADK1, active compounds read low",0.963
same,normalized growth,"locus YDR477W, strain SNF1, active compounds read low",0.937
same,normalized growth,"locus YER123W, strain YCK3, active compounds read low",0.923
same,normalized growth,"locus YER133W, strain GLC7, active compounds read low",0.945
same,normalized growth,"locus YFL009W, strain cdc4, active compounds read low",0.973
same,normalized growth,"locus YFL029C, strain CAK1, active compounds read low",0.977
same,normalized growth,"locus YFR003C, strain YPI1, active compounds read low",0.976
same,normalized growth,"locus YFR019W, strain FAB1, active compounds read low",0.94
same,normalized growth,"locus YFR028C, strain CDC14, active compounds read low",0.975
same,normalized growth,"locus YGR040W, strain KSS1, active compounds read low",0.922
same,normalized growth,"locus YGR052W, strain FMP48, active compounds read low",0.954
same,normalized growth,"locus YGR092W, strain DBF2, active compounds read low",0.947
same,normalized growth,"locus YHR030C, strain SLT2, active compounds read low",1.05
same,normalized growth,"locus YHR079C, strain IRE1, active compounds read low",1.01
same,normalized growth,"locus YHR082C, strain KSP1, active compounds read low",1.02
same,normalized growth,"locus YHR205W, strain SCH9, active compounds read low",0.959
same,normalized growth,"locus YIL147C, strain SLN1, active compounds read low",0.968
same,normalized growth,"locus YJL095W, strain BCK1, active compounds read low",0.963
same,normalized growth,"locus YJL128C, strain PBS2, active compounds read low",0.94
same,normalized growth,"locus YJL157C, strain FAR1, active compounds read low",0.941
same,normalized growth,"locus YJR016C, strain ILV3, active compounds read low",0.976
same,normalized growth,"locus YJR066W, strain TOR1 (second series), active compounds read low",0.923
same,normalized growth,"locus YJR066W, strain TOR1, active compounds read low",1.02
same,normalized growth,"locus YKL048C, strain ELM1, active compounds read low",0.96
same,normalized growth,"locus YKL067W, strain YNK1, active compounds read low",0.938
same,normalized growth,"locus YKL101W, strain HSL1, active compounds read low",0.902
same,normalized growth,"locus YKL193C, strain SDS22, active compounds read low",0.974
same,normalized growth,"locus YKL203C, strain TOR2, active compounds read low",1.02
same,normalized growth,"locus YLR113W, strain HOG1, active compounds read low",0.859 (active)
same,normalized growth,"locus YLR133W, strain CKI1, active compounds read low",0.926
same,normalized growth,"locus YLR403W, strain SFP1, active compounds read low",0.953
same,normalized growth,"locus YML070W, strain DAK1, active compounds read low",0.916
same,normalized growth,"locus YMR001C, strain CDC5, active compounds read low",0.978
same,normalized growth,"locus YMR205C, strain PFK2 (second series), active compounds read low",0.951
same,normalized growth,"locus YMR277W, strain FCP1, active compounds read low",0.974
same,normalized growth,"locus YNL006W, strain LST8, active compounds read low",0.982
same,normalized growth,"locus YNL020C, strain ARK1, active compounds read low",0.93
same,normalized growth,"locus YNL161W, strain CBK1, active compounds read low",0.978
same,normalized growth,"locus YNL183C, strain NPR1, active compounds read low",1
same,normalized growth,"locus YNL207W, strain RIO2, active compounds read low",0.968
same,normalized growth,"locus YNL222W, strain SSU72, active compounds read low",0.975
same,normalized growth,"locus YNL307C, strain MCK1 (second series), active compounds read low",0.951
same,normalized growth,"locus YOL078W, strain AVO1, active compounds read low",0.96
same,normalized growth,"locus YOL136C, strain PFK27, active compounds read low",0.895
same,normalized growth,"locus YOR061W, strain CKA2, active compounds read low",0.945
same,normalized growth,"locus YOR119C, strain RIO1, active compounds read low",0.998
same,normalized growth,"locus YOR231W, strain MKK1, active compounds read low",0.894
same,normalized growth,"locus YOR329C, strain SCD5, active compounds read low",0.976
same,normalized growth,"locus YPL031C, strain PHO85, active compounds read low",0.94
same,normalized growth,"locus YPL153C, strain RAD53, active compounds read low",0.953
same,normalized growth,"locus YPL204W, strain HRR25, active compounds read low",0.9
same,normalized growth,"locus YPL209C, strain IPL1, active compounds read low",0.968
same,normalized growth,"locus YPL256C, strain CLN2, active compounds read low",0.999
same,normalized growth,"locus YPR025C, strain CCL1, active compounds read low",0.981
same,normalized growth,"locus YPR106W, strain ISR1, active compounds read low",0.962
same,normalized growth,"locus YPR111W, strain DBF20, active compounds read low",0.985
same,normalized growth,"strain NNK1, active compounds read low",0.961
same,normalized growth,"strain TSCII, active compounds read low",0.97
